A word on the viability: it is a read-out of living cells in per cent, often relative to untreated cells.

The source of these data is PubChem BioAssay (NCATS).

Values joined by “and” are separate entries in the source; they are usually repeats but may differ in a detail not shown here. Equal values may be shown once. Records with an inconclusive call do not appear. A number with no mark means an inactive call. Active and inactive are the calls of the source. Unless noted, calls come from the whole dose curve; as a rule, active = well fitted curve in the direction sought with a large enough effect; inconclusive = small, poorly fitted or top-dose-only effect, or another doubt; inactive = no such curve, though single readings can be large; an effect the other way counts as inactive or inconclusive.

For assay [1], the target named is Cellular tumor antigen p53 (Homo sapiens) (UniProt P04637). Nature of the assay: Primary qHTS for small molecule compounds that upregulate eGFP-tagged delta133p53alpha (in N-terminal) cells. (AID 2060322).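 Note: cells pre-induced with doxycycline then dosed without doxycycline; series mostly up to about 56 µM; 0% = DMSO vehicle and 100% = reference activator; nearly all actives have a fitted effect of over 75% in size.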 The conditions noted are these: NCI-H358 eGFP-delta133p53alpha fluorescence, 24 h; activation: stronger effect = higher value. Summed up:
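NCI-H358 cells pre-induced 24 h with 10 ng/ml doxycycline for eGFP-delta133p53alpha, plated dox-free and exposed 24 h at 37C to titrated compounds. Fixed, Hoechst-stained; gated GFP peak intensity by laser scanning cytometry, normalized to DMSO (0%) and 57.5 uM 5-azacytidine (100%).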

For assay [2] the target is unchanged. Kind of assay: Primary qHTS for small molecule compounds that upregulate eGFP-tagged delta133p53alpha (in C-terminal) cells. (AID 2060324).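 Note: 0% = DMSO wells and 100% = 57.5 µM 5-azacytidine.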 Summed up:
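Doxycycline (100 ng/ml, 24 h) first induced the eGFP fusion in NCI-H358 C-terminal-tag cells. Washed-out cells then received titrated compounds for 24 h at 37 °C before paraformaldehyde fixation, Hoechst staining and cytometric GFP quantification.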
For orientation: qHTS replaces the single test concentration by a dilution series.

For assay [3], the target named is Aldehyde dehydrogenase, mitochondrial (Homo sapiens) (UniProt P05091). Nature of the assay: qHTS for Inhibitors of the Aldehyde Dehydrogenase Family (ALDH2) Validation screens (AID 2061302; active = well fitted inhibition curve with a large enough effect; title and protocol of this record describe different tests;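 note: plate controls were DMSO vehicle for no effect and maximal DPI positive control response for full effect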).
For assay [4] the target is unchanged. Kind of assay: qHTS for Inhibitors of the Aldehyde Dehydrogenase Family (ALDH2) Primary screen (AID 2061308).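 Note: plate controls were vehicle for no effect and reference inhibitor for full effect; nearly all actives have a fitted effect of over 55% in size.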
Assay [5] addresses Retinaldehyde dehydrogenase 3 (Homo sapiens) (UniProt P47895). Nature of the assay: qHTS for Inhibitors of the Aldehyde Dehydrogenase Family (ALDH1A3) Primary screen (AID 2061315).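 Note: plate controls were DMSO vehicle for no effect and reference inhibitor for full effect.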
For assay [6] the target is unchanged. Kind of assay: qHTS for Inhibitors of the Aldehyde Dehydrogenase Family (ALDH1A3) Validation screen (AID 2061312). Note: % is set by controls: 0 for no effect and ±100 for the full control effect; nearly all actives have a fitted effect of over 45% in size.
The nature of assay [7]: BET inhibitor-based combinations targeting novel dependencies in MECOM-rearranged (r) AML: OCI-AML3 cell line (AID 2202232). Note: nearly all actives have a fitted effect of over 35% in size. Note: potency is the fitted concentration of half-maximal effect. The settings on record: Potency: OCI-AML3 viability. Summed up: (§1)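 500 cells/well; 11-pt dose curve; 48 h, standard incubator; CellTiter-Glo luminescence after 15 min RT; DMSO/empty-well normalization; AUC plus Z-AUC (mean-centered within each line).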

Assay [8] is described as follows: BET inhibitor-based combinations targeting novel dependencies in MECOM-rearranged (r) AML: UCSD-AML1 cell line (AID 2202235). Note: nearly all actives have a fitted effect of over 40% in size. Note: potency is the fitted concentration of half-maximal effect. Summed up: (§2)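 Cells were plated at 500 per well and exposed to each drug across an 11-point dose range for 48 hr at standard incubator conditions. Viability was read by CellTiter-Glo luminescence, and activity was expressed as AUC and per-cell-line Z-transformed AUC.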

Assay [9] can be described thus: BET inhibitor-based combinations targeting novel dependencies in MECOM-rearranged (r) AML: AML-191 cell line (AID 2202236; note: nearly all actives have a fitted effect of over 35% in size; note: potency is the fitted concentration of half-maximal effect). Summed up:
as §1

A short description of assay [10]: BET inhibitor-based combinations targeting novel dependencies in MECOM-rearranged (r) AML: AML-194 cell line (AID 2202237; note: nearly all actives have a fitted effect of over 40% in size; note: potency is the fitted concentration of half-maximal effect). Summed up:
as §1

A short description of assay [11]: BET inhibitor-based combinations targeting novel dependencies in MECOM-rearranged (r) AML: SET-2 cell line (AID 2202231).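 For viability: plate controls were DMSO treated cells for no effect and wells without cells for full effect.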 Note: nearly all actives have a fitted effect of over 35% in size. Note: potency is the fitted concentration of half-maximal effect. The settings on record: SET-2 AML cells viability, CellTiter-Glo luminescence, 48 h; viability: stronger effect = lower value, concentration not given here. Summed up: as §1
(In general: ATP-based viability assays read luminescence as a measure of living cells.)

Assay [12] can be described thus: BET inhibitor-based combinations targeting novel dependencies in MECOM-rearranged (r) AML: MV-4-11 cell line (AID 2202233). Note: nearly all actives have a fitted effect of over 45% in size. Note: potency is the fitted concentration of half-maximal effect. Summed up:
as §2

Assay [13] in a line: BET inhibitor-based combinations targeting novel dependencies in MECOM-rearranged (r) AML: HNT-34 cell line (AID 2202234). Note: nearly all actives have a fitted effect of over 35% in size. Note: potency is the fitted concentration of half-maximal effect. Summed up:
as §2

Sequence of Cellular tumor antigen p53 (Homo sapiens) (P04637 whole entry, looked up): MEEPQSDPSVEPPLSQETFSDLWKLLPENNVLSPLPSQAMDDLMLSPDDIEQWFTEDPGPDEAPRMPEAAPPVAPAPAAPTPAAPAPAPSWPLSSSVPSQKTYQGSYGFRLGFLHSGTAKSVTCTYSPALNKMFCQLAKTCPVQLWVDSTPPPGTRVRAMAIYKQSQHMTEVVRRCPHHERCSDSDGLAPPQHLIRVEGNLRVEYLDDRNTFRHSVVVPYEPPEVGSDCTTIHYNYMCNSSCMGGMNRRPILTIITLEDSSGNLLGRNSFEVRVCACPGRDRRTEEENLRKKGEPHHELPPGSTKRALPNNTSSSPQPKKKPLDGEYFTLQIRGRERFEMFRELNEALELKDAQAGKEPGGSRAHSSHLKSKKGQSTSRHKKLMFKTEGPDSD

Take `CCCCc1ncc(/C=C(\Cc2cccs2)C(=O)O)n1Cc1ccc(C(=O)O)cc1`: in [1], the activation is -19.8% and -8.36% and -2.86%. In addition, the Potency result in assay [2], in assay [3], in assay [4] and in [5] was “inactive” each time.

`Cc1nn(-c2ccccc2)c(C)c1/C=N/N1CCN(Cc2ccccc2)CC1`: the activation in assay [1] is -13.7% and -4.24%. The Potency entry in assay [2], in assay [3], in assay [4], in assay [6] and in [5] was “inactive” in each case.

Take `CS(=O)(=O)c1ccc(-n2nc(C(F)(F)F)cc2-c2ccc(F)cc2)cc1`: the activation in [1] is -27.4% and -11.6%. For the same molecule, the Potency entry in assay [2], in [3], in assay [4], in assay [6] and in assay [5] was “inactive” in each case.

For `Clc1ccc2c(c1)N=C(N1CCNCC1)c1ccccc1N2`, the activation in assay [1] is 11.7% and 30.8%. Moreover, the Potency result in assay [2], in assay [3], in [4], in assay [6] and in assay [5] was “inactive” in each case.

`COc1ccccc1N1CCN(CCN(C(=O)C2CCCCC2)c2ccccn2)CC1`: in [1], the activation is -36.9% and -0.333% and -10.7%. For the same molecule, the Potency entry in assay [2], in assay [3], in [4], in [6], in [5] and in assay [7] was “inactive” in each case. The Potency entry in [8], in assay [9] and in assay [10] was “inactive” throughout.

With `OCC1NCC(O)C(O)C1O` (stereo not drawn), in assay [1], the activation is -36.6%. Further, the Potency entry in assay [2], in assay [3] and in [6] was “inactive” each time.

As to `CCN(CC)CCNC(=O)c1cc(Cl)c(N)cc1OC`, the activation in assay [1] was -1.69% and -0.477% and 10.5%. In addition, the Potency result in assay [2], in [3], in [4], in [6] and in [5] was “inactive” throughout.

Regarding `Nc1ncnc2c1c(-c1ccc(Oc3ccccc3)cc1)cn2C1CCCC1`, the activation in assay [1] was -45.6%. Further, the Potency entry in [2], in assay [3], in assay [4], in assay [6] and in assay [5] was “inactive” each time.

On to `CCN(CC)CCCCNc1ncc2cc(-c3c(Cl)cccc3Cl)c(NC(=O)NC(C)(C)C)nc2n1`, for which, in assay [1], the activation is -67.6% and 10%. In addition, the Potency result in [2], in assay [3], in assay [4], in assay [6] and in assay [5] was “inactive” in each case.

As to `O=C(Nc1ccc2[nH]ncc2c1)C1CCC1`, the activation in [1] was -2.43% and 6.33%. Also, the Potency result in [2], in assay [3], in assay [4], in assay [6] and in [5] was “inactive” throughout.

Consider `CC[C@]1(O)CC2CN(CCc3c([nH]c4ccccc34)[C@@](C(=O)OC)(c3cc4c(cc3OC)N(C)[C@H]3[C@@](O)(C(=O)OC)[C@H](OC(C)=O)[C@]5(CC)C=CCN6CC[C@]43[C@@H]65)C2)C1` (stereo partly drawn), for which the activation in [1] was 4.91%. The Potency result in [2], in [3], in [4], in assay [6] and in assay [5] was “inactive” throughout. Besides, the Potency is 0.742 µM (active) in [11]; 0.296 µM (active) in [7]; 0.263 µM (active) in assay [12]; 0.209 µM (active) in [13]; 0.263 µM (active) in assay [8]; 0.296 µM (active) in assay [9]. Further, in assay [10], the Potency was 0.296 µM (active).

For the molecule `CC(C)(Sc1ccc(CCN(CCCCC2CCCCC2)C(=O)NC2CCCCC2)cc1)C(=O)O`, the activation in assay [1] is 26.5% and 1.67% and -32.7%. Also, the Potency entry in assay [2], in assay [3], in assay [4], in [6], in assay [5] and in assay [12] was “inactive” throughout. In addition, the Potency result in assay [13], in assay [8], in [9] and in assay [10] was “inactive” throughout. In assay [11], the viability is 118%.

As for `CCN1CCC[C@H]1CNC(=O)c1cc(S(N)(=O)=O)ccc1OC`, in assay [1], the activation is -14.2% and 19% and 1.55%. The Potency entry in assay [2], in assay [3], in [4], in assay [6] and in assay [5] was “inactive” in each case.

In the case of `COC(=O)[C@@H]1[C@H]2C[C@H]3c4[nH]c5ccccc5c4CCN3C[C@@H]2CC[C@@H]1O`, the activation in assay [1] is -9.53% and 22.3%. The Potency result in [2], in assay [3], in assay [4], in assay [5], in assay [13] and in [9] was “inactive” each time. For the same molecule, the Potency result in assay [10] was “inactive”.

With `COc1ccccc1N1CCN(CCCNc2cc(=O)n(C)c(=O)n2C)CC1`, in assay [1], the activation is 16.7% and -11.6% and 14.7%. Further, the Potency result in assay [2], in assay [3], in [4], in [6] and in assay [5] was “inactive” in each case.

Regarding `Brc1cc2c(cc1[C@H]1Nc3ccccc3[C@H]3C=CC[C@H]31)OCO2`, the activation in [1] was -5.37%. Moreover, the Potency result in assay [2], in assay [3] and in [6] was “inactive” throughout.

Turning to `N[C@@H](CCC(=O)N[C@H](CSN=O)C(=O)NCC(=O)O)C(=O)O`, the activation in assay [1] was -28.5%. Besides, the Potency entry in [2], in [3] and in [6] was “inactive” throughout.

`CCCN1C[C@H](CSC)C[C@@H]2c3cccc4[nH]cc(c34)C[C@H]21`: the activation in assay [1] is 7.67% and 9.97%. Besides, the Potency entry in [2], in assay [3], in [4] and in [5] was “inactive” throughout.

For `CC(=O)N[C@@H](CS)C(=O)O`, the activation in assay [1] was 11.9% and -21.2%. Further, the Potency result in [2], in assay [3] and in [6] was “inactive” each time.

For `CC(=O)CCCCn1c(=O)c2c(ncn2C)n(C)c1=O`, the activation in [1] is -15.1% and -0.333% and -11.4%. The Potency entry in assay [2], in assay [3], in [4], in [6] and in assay [5] was “inactive” throughout.

On to `COc1ccc(Cl)cc1C(=O)NCCc1ccc(S(=O)(=O)NC(=O)NC2CCCCC2)cc1`, for which the activation in assay [1] is 3.95% and -3.34% and -19.4%. The Potency result in assay [2], in [3], in [4], in assay [6] and in [5] was “inactive” throughout.

`Nn1nnc2ccccc21`: the activation in assay [1] was 15.1%. For the same molecule, the Potency result in [2], in assay [3] and in [6] was “inactive” in each case.

Turning to `N=C(N)c1ccccc1`, the activation in assay [1] is -12.8%. Further, the Potency entry in assay [2], in assay [3] and in assay [6] was “inactive” in each case.
